Assay results reported in PubChem BioAssay (EPA / NIEHS).
Results filed as inconclusive are left out. Activity calls are given as the source filed them. How the source made its calls: active means hit-call score of the fitted dose curve at least 0.9, where 1 is the maximum; inconclusive means response in the unintended direction; inactive means score below 0.9.

Assay: CLD_ACTIN_6hr: CellzDirect (CLD) Gene Expression Assay for Baseline Control (Actin) at 6 hours (AID 2283676)
Experimental: CLD_6hr is a cell-based, multiplexed-readout assay that uses hepatocyte, a human liver primary cell, with measurements taken at 6 hours after chemical dosing in a 96-well plate.CLD_ACTIN_6hr is one of 16 assay component(s) measured or calculated from the CLD_6hr assay. It is designed to make measurements of mRNA induction, a form of inducible reporter, as detected with chemiluminescence signals by Quantitative Nuclease Protection Assay (qNPA) technology.Data from the assay component CLD_ACTIN_6hr was analyzed at the endpoint, CLD_ACTIN_6hr, in the positive analysis fitting direction relative to DMSO as the negative control and baseline of activity. Using a type of inducible reporter, gain-of-signal activity can be used to understand changes in the reporter gene as they relate to the gene ACTA1. Furthermore, this assay endpoint can be referred to as a secondary readout, because this assay has produced multiple assay endpoints where this one serves a background control function. To generalize the intended target to other relatable targets, this assay endpoint is annotated to the background measurement intended target family, where subfamily is baseline control.
Human hepatocyte cultures were treated daily for two consecutive days with fresh dosing solutions containing appropriate concentrations of the 320 ToxCast chemicals (chemical identities were blinded to CellzDirect and other ToxCast collaborators), vehicle control (0.2% DMSO), and positive control inducers as summarized in Table 1. Due to the large number of treatment groups and chemicals examined, the ToxCast chemicals were divided into two groups (spanning two independent cultures of hepatocytes from separate donor preparations (Hu778: ToxCast plates 1 and 2; Hu776: ToxCast plates 3 and 4). Each preparation of human hepatocyte cultures was treated with respective vehicle control, medium only control, set of six positive controls/reference chemicals for the five hepatic receptor pathways, and a subset of eight of the ToxCast chemicals (indoxacarb, pyrithiobac-sodium, norflurazon, cyhalofop-butyl, methomyl, thiram, acetochlor, and propiconazole). These replicate data, coupled with internal replicates designed within the blinded ToxCast chemical library, provided additional data to evaluate interindividual differences between hepatocyte preparations and their potential impact on chemical profiles.Cell morphology and integrity were evaluated using phase-contrast microscopy as an indicator of hepatocyte cell health (Tyson & Green, 1987). Cultures for each treatment group (i.e., media, vehicle [0.2% DMSO], positive control inducers [multiple concentrations], and the ToxCast chemicals [multiple concentrations]) were observed and cell morphology was assessed relative to vehicle control cultures at each harvest time point (0, 6, 24, or 48 h). […] Images were evaluated at the conclusion of the study to assess changes in cell integrity and account for the effects of chemical exposure on uncharacteristic changes in concentration-dependent gene expression profiles. The results from these determinations of apparent cytotoxicity were annotated (yes/no) alongside the corresponding qNPA data for reference.At the conclusion of each treatment period, hepatocyte cultures (96-well) were washed with 1 volume of HBSS, lysed by addition of 25 ul ArrayPlate lysis buffer (HTG, Tucson, AZ), and 70 ul/well of Denaturation Oil, denatured by incubation at 95C for 10 min, and frozen at approximately -70C until analysis by nuclease protection assay (qNPA) (Roberts et al., 2007). For qNPA analysis, cell lysates were thawed at 50C for approximately 30 min, qNPA probes were added, and samples were incubated at 95C for 10 min to begin the detection process by denaturing the target RNA, dissociating the duplexes and secondary structure hybridization. At the conclusion of the hybridization period, S1 nuclease reagent was added to each sample to digest all nonprotected nucleotides at 50C for 60-90 min. […]

| SMILES | outcome |
| --- | --- |
| CN(C)[C@@H]1C(=O)C(C(N)=O)=C(O)[C@@]2(O)C(=O)C3=C(O)c4c(O)cccc4[C@@](C)(O)[C@H]3[C@H](O)[C@@H]12 | inactive |
| CNC(=O)ON=C(C)SC | inactive |
| C#CCC1=C(C)C(OC(=O)C2C(C=C(C)C)C2(C)C)CC1=O (stereo not given) | inactive |
| CCOP(=O)(SC(C)CC)N1CCSC1=O (stereo not given) | inactive |
| CNc1cnn(-c2cccc(C(F)(F)F)c2)c(=O)c1Cl | inactive |
| CCOC(=O)CC(SP(=O)(OC)OC)C(=O)OCC (stereo not given) | inactive |
| CC(C)=CC1C(C(=O)OCN2C(=O)C3=C(CCCC3)C2=O)C1(C)C (stereo not given) | inactive |
| N#CSCSC#N | inactive |
| C=C(C)[C@H]1Cc2c(ccc3c2O[C@@H]2COc4cc(OC)c(OC)cc4[C@@H]2C3=O)O1 | inactive |
| CCCOCC(=Nc1ccc(Cl)cc1C(F)(F)F)n1ccnc1 | inactive |
| CCCOc1nn(C(=O)NS(=O)(=O)c2ccccc2C(=O)OC)c(=O)n1C | inactive |
| CC[C@H](C)[C@H]1O[C@]2(C=C[C@@H]1C)C[C@@H]1C[C@@H](C/C=C(\C)[C@@H](O[C@H]3C[C@H](OC)[C@@H](O[C@H]4C[C@H](OC)[C@@H](NC)[C@H](C)O4)[C@H](C)O3)[C@@H](C)/C=C/C=C3\CO[C@@H]4[C@H](O)C(C)=C[C@@H](C(=O)O1)[C@]34O)O2 | inactive |
| Nc1nc(N)nc(NC2CC2)n1 | inactive |
| CCC(=NOC/C=C/Cl)C1=C(O)CC(C2CCOCC2)CC1=O (stereo not given) | inactive |
| COP(=O)(NC(C)=O)SC (stereo not given) | inactive |
| C[N+]1(C)CCCCC1 | inactive |
| CCc1cccc(C)c1N(C(=O)CCl)C(C)COC (stereo not given) | inactive |
| CN(C)C(=O)Nc1cccc(C(F)(F)F)c1 | inactive |
| CSc1nnc(C(C)(C)C)c(=O)n1N | inactive |
| COc1cc(OC)nc(Sc2cccc(Cl)c2C(=O)O)n1 | inactive |

| SMILES | outcome |
| --- | --- |
| CCOP(=O)(OCC)Oc1cc(C)nc(C(C)C)n1 | inactive |
| C#CC(C)(C)NC(=O)c1cc(Cl)cc(Cl)c1 | inactive |
| Cc1cc(C2CC2)nc(Nc2ccccc2)n1 | inactive |
| CNC(=O)ON=C(SC)C(=O)N(C)C | inactive |
| CCc1cnc(C2=NC(C)(C(C)C)C(=O)N2)c(C(=O)O)c1 (stereo not given) | inactive |
| O=C(O)c1cc(Oc2ccc(C(F)(F)F)cc2Cl)ccc1[N+](=O)[O-] | inactive |
| CCOP(=S)(OCC)Oc1cc(C)nc(C(C)C)n1 | inactive |
| CC(=NC#N)N(C)Cc1ccc(Cl)nc1 | inactive |
| CCOP(=S)(Oc1cnc(C(C)(C)C)nc1)OC(C)C (stereo not given) | inactive |
| CC(C)[C@H](C(=O)O[C@H](C#N)c1cccc(Oc2ccccc2)c1)c1ccc(Cl)cc1 | inactive |
| CN(C)NC(=O)CCC(=O)O | inactive |
| CC(Oc1cccc(Cl)c1)C(=O)O (stereo not given) | inactive |
| CCOP(=S)(OCC)OC(Cl)C(Cl)(Cl)Cl (stereo not given) | inactive |
| CSC1=N[C@@](C)(c2ccccc2)C(=O)N1Nc1ccccc1 | inactive |
| COc1ccc(C(=CC(=O)N2CCOCC2)c2ccc(Cl)cc2)cc1OC | inactive |
| CC(C)N(C(=O)SCC(Cl)=C(Cl)Cl)C(C)C | inactive |
| S=C1NCCN1 | inactive |
| CC1=NNC(=O)N(/N=C/c2cccnc2)C1 | inactive |
| CCCCSP(=O)(SCCCC)SCCCC | inactive |
| CCCCN(CC)c1c([N+](=O)[O-])cc(C(F)(F)F)cc1[N+](=O)[O-] | inactive |
